Assay results taken from PubChem BioAssay AID540364 (The Scripps Research Institute Molecular Screening Center, 2011).
The whole screen tested about 360,000 compounds, of which about 2,000 (0.56%) were called active. Shown is part of a subset that was picked to be rich in actives. Values without a mark were called inactive.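 How the source made its calls: active means activation above the average of all compounds screened plus 3 SD, cutoff fixed separately per campaign (cut at about 7.5% in these data); inactive means the rest.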

test: FXN promoter activators, primary screen, cell-based, luciferase luminescence, HEK293 lucGAA850 (AID 540364); conditions: HEK293 lucGAA850 FXN promoter luciferase reporter, 24 h; at 6 µM; active compounds read high;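 further: 0% = DMSO wells and 100% = 10 µM SAHA wells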

Compound	activation
CC(=C1C(=O)c2ccccc2C1=O)N1CCN(CCN=Cc2c(O)n(C)c(=O)n(C)c2=O)CC1	1.17%
CC(C)(C)c1ccc(OC(=O)N2CCCCC2)cc1	8.59% (active)
CN1CCN(C(=O)COc2ccc(C(C)(C)C)cc2Br)CC1	-0.38%
COc1ccc(Br)cc1CNCCc1cccc(Cl)c1	-0.31%
CCN(CC)P(=O)(Oc1cccc(C)c1)N(CC)CC	-1.37%
O=C1C2(Cl)C3(Cl)C4(Cl)C(Cl)(Cl)C5(Cl)C3(Cl)C1(Cl)C5(Cl)C24Cl (stereo not given)	9.58% (active)
O=C(c1cc2nc(-c3ccccc3)cc(-c3ccccc3)n2n1)N1CCC2(CC1)OCCO2	-0.55%
COc1ccc(-n2c(-c3ccccc3)nc3ccccc3c2=O)cc1	0.96%
NCC(O)c1ccc(O)cc1 (stereo not given)	2.36%
O=C(Nc1cccc(OC(=O)N2CCCCC2)c1)N1CCOCC1	-1.14%
